The values below are quoted from earlier work in PubChem BioAssay AID977610 (Shanghai Institute of Organic Chemistry, 2013).

The data set is described as follows: PubChem AID 977610. Particulars: PDB protein-ligand complexes, literature Ki.

Each structure is given as a SMILES string. Out of some 3,600 compounds screened, about 3,600 (100%) were called active. The limit is not given here; nearly all actives have Ki up to about 18000 µM. So high a share suggests a set chosen from earlier hits. Some of the results follow. Numbered stars: 1 amine (or outer) side, 2 acyl side, 3 side chain; on linkers, the order of the positions; unused ones are H or OH. Square brackets hold non-standard residues; d marks the D form. Peptide text beside a SMILES is read from it. LeuΨ(S-CHOHCH2)Ala = CC(C)C[C@H](N[*:1])[C@@H](O)C[C@@H](C)C(=O)[*:2]; Orn(CH(NH2)2) = NC(N)NCCC[C@H](N)C(=O)O; Sta = CC(C)C[C@H](N)[C@@H](O)CC(=O)O

For orientation: Ki means the equilibrium dissociation constant of an inhibitor or competing ligand from its target. Regarding `O=[N+]([O-])c1cccc2ncccc12`, where the note is “protein: PDE10A2, PDB entry 4lm1”, the Ki was 590 µM (active). With `Nc1nc(N)c2cc(CNc3cc(Cl)ccc3Cl)cnc2n1`, the Ki is, setting by setting: (protein: Dihydrofolate reductase(Q35S, N64F mutants), PDB entry 3oaf) 0.0016 µM (active); (protein: human Dihydrofolate reductase, DHFR, PDB entry 4g95) 0.0244 µM (active). Take `CC(C)C[C@H](NC(=O)[C@H](CC(N)=O)NC(=O)[C@@H](NC(=O)[C@H](CCC(=O)O)NC(=O)[C@H](CO)NC(=O)[C@H](Cc1c[nH]c2ccccc12)NC(=O)[C@@H](N)Cc1c[nH]c2ccccc12)C(C)C)[C@@H](O)C[C@@H](C)C(=O)N[C@@H](C)C(=O)N[C@@H](CCC(=O)O)C(=O)N[C@@H](Cc1ccccc1)C(=O)O` (H-WWSEVN[LeuΨ(S-CHOHCH2)Ala]AEF-OH): the Ki (protein: Memapsin 2(?-secretase 1), PDB entry 1xn2) is 3e-05 µM (active).

For `CC[C@H](C)[C@H](NC(=O)[C@H](CO)NC(=O)[C@H](CCCCNC(C)=O)NC(=O)[C@H](Cc1ccccc1)NC(=O)[C@@H](NC(=O)[C@H](CCC(=O)O)NC(=O)[C@H](Cc1ccc(O)cc1)NC(=O)[C@@H](NC(=O)[C@@H](N)CCCNC(N)N)[C@@H](C)O)[C@@H](C)O)C(=O)N[C@@H](CCSC)C(=O)N[C@@H](CCCCN)C(=O)N[C@@H](CCCCN)C(=O)N[C@@H](CO)C(=O)O` (H-[Orn(CH(NH2)2)]TYETFK(Ac)SIMKKS-OH), under “protein: Bromodomain-containing protein 4, PDB entry 2lsp”, the Ki was 274 µM (active).

On to `CC[C@H](C)[C@H](NC(=O)[C@H](CCC(=O)O)NC(=O)[C@H](CCC(=O)O)NC(=O)[C@@H](NC(=O)[C@@H](N)CCCCN)[C@@H](C)O)C(=O)N[C@@H](CO)C(=O)N[C@@H](CCC(=O)O)C(=O)N[C@H](C(=O)N[C@@H](CC(N)=O)C(=O)N[C@@H](CC(C)C)[C@@H](O)CC(=O)N[C@H](C(=O)N[C@@H](C)C(=O)N[C@@H](CCC(=O)O)C(=O)N[C@@H](Cc1ccccc1)C(=O)O)C(C)C)C(C)C` (H-KTEEISEVN[Sta]VAEF-OH), for which the Ki (protein: Memapsin 2(?-secretase 1), PDB entry 1xn3) is 0.04 µM (active). As to `Cn1ccnc1[C@@H](NC[C@H]1O[C@@H](n2ccc(=O)[nH]c2=O)C[C@@H]1O)c1ccccc1`, the Ki (protein: Deoxyuridine 5'-triphosphate nucleotidohydrolase, putative, PDB entry 3t6y) is 3 µM (active). `CN(C[C@H]1O[C@@H](n2ccc(=O)[nH]c2=O)C[C@@H]1O)C(c1ccccc1)c1ccccc1`: the Ki (protein: Deoxyuridine 5'-triphosphate nucleotidohydrolase, putative, PDB entry 3t70) is 0.5 µM (active). In the case of `O=c1ccn([C@H]2C[C@H](O)[C@@H](CNC(c3ccccc3)(c3ccccc3)c3ccccc3)O2)c(=O)[nH]1`, the Ki (protein: Deoxyuridine 5'-triphosphate nucleotidohydrolase, putative, PDB entry 3t60) is 0.2 µM (active). As for `O=c1ccn([C@H]2C[C@H](O)[C@@H](CNC(c3ccccc3)c3ccccc3)O2)c(=O)[nH]1`, under “protein: Deoxyuridine 5'-triphosphate nucleotidohydrolase, putative, PDB entry 3t64”, the Ki was 0.2 µM (active). On to `COC(=O)N[C@H](C(=O)N/[N+](=C\c1ccc(-c2ccsc2)cc1)CCC[C@@]1(O)Cc2ccc(cc2)CC/C=C\NC(=O)[C@H](C(C)C)NC1=O)C(C)(C)C`, for which the Ki (protein: HIV-1 protease, PDB entry 4cpw) was 0.0315 µM (active). With `COC(=O)N[C@H](C(=O)N/[N+](=C\c1ccc(C2=CCSC2)cc1)CCC[C@@]1(O)Cc2ccc(cc2)C/C=C\CNC(=O)[C@H](C(C)C)NC1=O)C(C)(C)C`, the Ki (protein: HIV-1 protease, PDB entry 4cpu) is 0.0295 µM (active).

With `CCOP(=O)(COc1ccc(C[C@H](NC(=O)O[C@H]2CO[C@H]3OCC[C@H]32)[C@H](O)CN(CC(C)C)S(=O)(=O)c2ccc(OC)cc2)cc1)OCC`, the Ki runs as follows: (protein: HIV-1 Protease, PR1 E35EE (VPR1), PDB entry 4m8y) 0.00011 µM (active); (protein: HIV-1 Protease, PR2 (VPR2), PDB entry 4m8x) 6.3e-05 µM (active). In the case of `CC(C)CN(C[C@@H](O)[C@H](Cc1ccccc1)N[C@@H](O)O[C@H]1CO[C@H]2OCC[C@H]21)S(=O)(=O)c1ccc(C(=O)O)cc1`, the Ki (protein: Protease, PDB entry 4i8w) is 1.27e-05 µM (active). With `CC(C)CN(C[C@@H](O)[C@H](Cc1ccccc1)NC(=O)O[C@H]1CO[C@H]2OCC[C@H]21)S(=O)(=O)c1ccc(C(N)=O)cc1`, the Ki (protein: Protease, PDB entry 4i8z) is 8.9e-06 µM (active). For `NC1NC(=O)c2[nH]cc(CN3C[C@H](CO)[C@@H](O)C3)c2N1` (stereo partly drawn), for the setting “protein: Purine nucleoside phosphorylase (W16Y, W94Y, W178Y, H257W mutation), PDB entry 4eb8”, the Ki is 0.000151 µM (active). On to `NC1N[C@@](c2cccc(-c3cncnc3)c2)(c2ccnc(C(F)F)c2)c2cccc(F)c21` (stereo partly drawn), for which the Ki (protein: BETA-SECRETASE 1, PDB entry 4b05) was 0.0261 µM (active).

`CCC(CC)O[C@@H]1C=C(C(=O)O)C[C@H](NC(N)N)[C@H]1NC(C)=O`: the Ki (protein: Neuraminidase, PDB entry 4ks2) was 0.00046 µM (active). With `CCC(CC)O[C@@H]1CC(C(=O)O)=C[C@H](N)[C@H]1NC(C)=O`, the Ki (protein: Neuraminidase, PDB entry 4ks1) is 0.0015 µM (active). Turning to `Cc1onc(-c2ccccc2Cl)c1C(=O)NCC(=O)O`, the Ki (protein: AmpC beta-lactamase, PDB entry 4kz5) is 10000 µM (active).

As to `C[C@@H](O)c1nc2cnc3[nH]ccc3c2n1C1CCC(CC#N)CC1` (stereo partly drawn), the Ki (protein: Tyrosine-protein kinase JAK1, PDB entry 4ivc) is 0.0001 µM (active). Take `C[C@@H](O)c1nc2cnc3[nH]ccc3c2n1C1CCC(C#N)CC1` (stereo partly drawn): the Ki runs as follows: (protein: Tyrosine-protein kinase JAK1, PDB entry 4ivb) 0.0019 µM (active); (protein: Tyrosine-protein kinase JAK2, PDB entry 4iva) 0.0684 µM (active). With `COc1ccc(C2CCCC3N=C(Nc4ccc(N5CCN(C)CC5)cc4)NN32)cc1` (stereo not drawn), the Ki (protein: Tyrosine-protein kinase JAK2, PDB entry 4jia) was 0.0006 µM (active). For `CC(=O)N[C@H]1[C@H]([C@H](O)[C@H](O)CO)O[C@@H](C(=O)O)C[C@@H]1N=C(N)N`, the Ki (protein: Neuraminidase from the B-Lyon-CHU-15.216-2011 virus, PDB entry 4cpz) is 0.0209 µM (active). In the case of `CC(=O)N[C@H]1[C@H]([C@H](O)[C@H](O)CO)OC(C(=O)O)C[C@@H]1NC(N)N` (stereo partly drawn), the Ki (protein: Human Sialidase Neu2, PDB entry 2f0z) was 17 µM (active). `CC(=O)N[C@H]1[C@H]([C@H](O)[C@H](O)CO)OC(C(=O)O)C[C@@H]1O` (stereo partly drawn): the Ki was 1230 µM (active) (protein: Trypanosoma cruzi trans-sialidase, PDB entry 1ms0) and 140 µM (active) (protein: human cytosolic sialidase Neu2, PDB entry 1vcu). For the compound `CCC(CC)(NC(=O)C(C)C)C(=O)N[C@@H](CCCNC(N)N)C(=O)NC1(C(=O)NC(c2ccc(F)cc2)c2ccc(F)cc2)CCCC1`, the Ki (protein: WD repeat-containing protein 5, PDB entry 4gm8) is 0.001 µM (active).

Take `CCC(CC)(NC(=O)C(C)C)C(=O)N[C@@H](CCCNC(N)N)C(=O)NC1(C(=O)NC(c2ccccc2)c2ccccc2)CCCC1`: for the setting “protein: WD repeat-containing protein 5, PDB entry 4gm3”, the inhibition constant Ki was 0.001 µM (active).

`C[C@](COC(=O)CCCCC(=O)O)([C@@H](NCCC=O)C(=O)O)S(=O)O`: the Ki (protein: SHV-1 beta-lactamase, PDB entry 4mbf) is 1.7 µM (active).

Turning to `C[C@H](C(=O)O)c1ccc2c(c1)[nH]c1ccc(Cl)cc12`, the Ki (protein: E. coli sliding clamp, DNA polymerase III subunit beta, PDB entry 4mjr) is 283 µM (active).
